Several values for one entry are separate records, joined by “and”; a condition that tells them apart may be missing. Identical values can stand only once. Records with an inconclusive call do not appear. A call without a number means that no potency is given here. A number with no mark means an inactive call. Activity calls are given as the source filed them. Unless noted, calls come from the whole dose curve; as a rule, active = well fitted curve in the direction sought with a large enough effect; inconclusive = small, poorly fitted or top-dose-only effect, or another doubt; inactive = no such curve, though single readings can be large; an effect the other way counts as inactive or inconclusive.
Assays:
[1] = target: Protein phosphatase 1D (Homo sapiens) (UniProt O15297); assay: RapidFire Mass Spectrometry qHTS Assay for Modulators of WT P53-Induced Phosphatase 1 (WIP1) (AID 1347424);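 note: amount of dephosphorylated VEPPL-S-QETFS peptide product formed by WIP1; series mostly up to about 63 µM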
Sequence of Protein phosphatase 1D (Homo sapiens) (O15297 whole entry, looked up): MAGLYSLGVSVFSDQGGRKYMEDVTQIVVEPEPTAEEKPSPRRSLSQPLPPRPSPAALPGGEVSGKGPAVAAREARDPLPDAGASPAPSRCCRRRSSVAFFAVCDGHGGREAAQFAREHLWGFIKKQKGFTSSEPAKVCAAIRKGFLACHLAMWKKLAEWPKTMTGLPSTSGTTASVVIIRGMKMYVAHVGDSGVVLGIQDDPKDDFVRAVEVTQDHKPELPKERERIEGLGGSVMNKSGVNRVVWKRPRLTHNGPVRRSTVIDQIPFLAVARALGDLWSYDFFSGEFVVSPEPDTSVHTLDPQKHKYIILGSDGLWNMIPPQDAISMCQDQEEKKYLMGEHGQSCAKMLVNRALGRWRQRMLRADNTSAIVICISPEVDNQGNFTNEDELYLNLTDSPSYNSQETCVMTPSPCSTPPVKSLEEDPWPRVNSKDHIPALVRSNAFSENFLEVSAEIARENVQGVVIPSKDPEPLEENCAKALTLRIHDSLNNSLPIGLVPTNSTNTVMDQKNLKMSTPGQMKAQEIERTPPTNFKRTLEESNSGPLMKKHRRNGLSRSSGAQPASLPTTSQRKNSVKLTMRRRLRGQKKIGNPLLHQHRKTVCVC
Method in brief: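 10 nM WIP1 preincubated with compounds 1 hr at room temperature in pH 7.5 Tris buffer with 30 mM MgCl2, 1 mM TCEP; 2 uM VEPPL-pS-QETFS phosphopeptide for 5 min, formic acid quench; dephosphorylated product quantified by RapidFire MS against labelled standard.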

[2] = target: Protein phosphatase 1D (Homo sapiens) (UniProt O15297); assay: Rhodamine-PBP qHTS Assay for Modulators of WT P53-Induced Phosphatase 1 (WIP1) (AID 1347425)
Method in brief: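 5 nM WIP1 + 10 uM Rh-PBP, 50 mM Tris pH 7.5, 30 mM MgCl2, 1 mM TCEP, 0.1 mM EGTA, BSA; cpds pinned, 1 hr RT; + 10 uM phosphopeptide; fluorescence 1-min reads x 11 min; delta = f1 - f0.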

[3] = Primary qHTS for inhibitors of La Crosse Virus (LACV) - induced cell death in SH-SY5Y cells (AID 1508616);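 note: top concentration of the series differs between compounds; higher means more rescue of cells from virus-induced death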
Method in brief: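 Readout was luminescence from ATPLite 1step added after a 6-day LACV infection (0.01 MOI) of SH-SY5Y cells that had received pin-transferred compound 24 hr after seeding.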

[4] = target: Calcium and integrin-binding protein 1 (Homo sapiens) (UniProt Q99828); assay: Primary qHTS for Identification of Calcium Integrin Binding Protein 1 (CIB1) Competitor (AID 1508620);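 note: GST tagged CIB1 binding a fluorescein labelled alphaIIb integrin peptide tracer; top concentration of the series differs between compounds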
Sequence of Calcium and integrin-binding protein 1 (Homo sapiens) (Q99828 whole entry, looked up): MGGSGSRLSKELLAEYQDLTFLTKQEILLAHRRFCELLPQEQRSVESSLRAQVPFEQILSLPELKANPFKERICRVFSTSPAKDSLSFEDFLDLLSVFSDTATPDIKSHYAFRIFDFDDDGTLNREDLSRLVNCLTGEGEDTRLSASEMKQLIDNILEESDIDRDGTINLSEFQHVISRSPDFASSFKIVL
Method in brief: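 Fluorescence polarization competition: GST-tagged CIB1 (1 uM final) preincubated with compound 15 min at room temperature, then FITC-labelled alphaIIb peptide (100 nM final) added. After 15 min at room temperature, polarization read at Ex 480/Em 540.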

[5] = Primary qHTS for small molecule stabilizers of the endoplasmic reticulum resident proteome: Secreted ER Calcium Modulated Protein (SERCaMP) assay (AID 1508630)
Method in brief: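 GLuc-SERCaMP-expressing SH-SY5Y cells, pretreated 16 h with compound, are challenged with thapsigargin to empty ER calcium stores; after 4 h, coelenterazine is added directly to the medium and luminescence is imaged.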

[6] = A High-Content qHTS Against Drug Library for the Identification of Small Molecules that Inhibit DYT1 Early Onset Primary Dystonia-Associated Cell Pathology (AID 1645839; calls by dose curve; note: series mostly up to about 46 µM)
Method in brief: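 Flp-In T-REx 293 cells with tetracycline-inducible EGFP-delE hTOR1A (WT EGFP-hTOR1A as reference), 800 cells/well; compound added with tetracycline, 48 h at 37 C. Fixed, permeabilized cells imaged; %pathology (punctate TorsinA) primary, cell count counterscreen.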

[7] = target: Cytochrome P450 2D6 (Homo sapiens) (UniProt P10635); assay: Cytochrome P450 family 2 subfamily D member 6 (CYP2D6) small molecule antagonists: luciferase biochemical (cell-free) qHTS assay (AID 1645840; active = well fitted curve in the direction sought with a large enough effect in the repeat runs; an effect the other way counts as inactive or inconclusive; note: nearly all actives have a fitted effect of over 55% in size; note: potency is the fitted concentration of half-maximal effect)
Sequence of Cytochrome P450 2D6 (Homo sapiens) (P10635 whole entry, looked up): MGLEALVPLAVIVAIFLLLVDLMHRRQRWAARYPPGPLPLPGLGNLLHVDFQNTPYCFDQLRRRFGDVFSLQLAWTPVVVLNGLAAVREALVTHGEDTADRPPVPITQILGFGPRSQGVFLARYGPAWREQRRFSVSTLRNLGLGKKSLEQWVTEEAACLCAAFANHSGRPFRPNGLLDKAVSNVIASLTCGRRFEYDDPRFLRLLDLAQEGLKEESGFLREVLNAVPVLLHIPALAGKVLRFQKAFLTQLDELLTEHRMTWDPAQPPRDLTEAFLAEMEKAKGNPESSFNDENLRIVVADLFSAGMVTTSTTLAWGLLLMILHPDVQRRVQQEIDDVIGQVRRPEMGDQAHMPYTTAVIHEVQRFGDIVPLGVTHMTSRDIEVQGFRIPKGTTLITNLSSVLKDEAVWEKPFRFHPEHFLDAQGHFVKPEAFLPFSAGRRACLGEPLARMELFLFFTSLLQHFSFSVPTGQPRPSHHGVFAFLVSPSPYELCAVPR
Method in brief: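 P450-Glo luminescent screen: recombinant CYP2D6 enzyme–proluciferin substrate mix preincubated with compound 10 min at room temperature, then NADPH regeneration added for 1 h at room temperature. Detection reagent added for 20 min; luciferin light read as relative luminescence units.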

[8] = target: Cytochrome P450 2C9 (Homo sapiens) (UniProt P11712); assay: Cytochrome P450 family 2 subfamily C member 9 (CYP2C9) small molecule antagonists: luciferase biochemical (cell-free) qHTS assay (AID 1645842; active = well fitted curve in the direction sought with a large enough effect in the repeat runs; an effect the other way counts as inactive or inconclusive; note: nearly all actives have a fitted effect of over 55% in size; note: potency is the fitted concentration of half-maximal effect)
Sequence of Cytochrome P450 2C9 (Homo sapiens) (P11712 whole entry, looked up): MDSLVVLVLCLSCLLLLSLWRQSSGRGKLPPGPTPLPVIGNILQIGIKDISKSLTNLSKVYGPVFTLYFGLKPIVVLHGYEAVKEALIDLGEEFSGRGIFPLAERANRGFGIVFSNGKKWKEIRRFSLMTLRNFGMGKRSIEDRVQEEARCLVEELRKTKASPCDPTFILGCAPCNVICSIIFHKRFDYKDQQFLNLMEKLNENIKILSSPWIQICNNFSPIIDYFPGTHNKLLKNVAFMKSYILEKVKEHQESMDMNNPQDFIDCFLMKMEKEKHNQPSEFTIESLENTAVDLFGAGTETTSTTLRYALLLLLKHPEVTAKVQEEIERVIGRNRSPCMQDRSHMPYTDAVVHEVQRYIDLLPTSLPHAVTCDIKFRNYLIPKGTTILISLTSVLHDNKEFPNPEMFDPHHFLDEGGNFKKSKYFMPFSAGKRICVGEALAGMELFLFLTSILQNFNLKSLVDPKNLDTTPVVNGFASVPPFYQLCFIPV
Method in brief: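 Luminescence, after 20 min with luciferin detection reagent, reflected CYP2C9 turnover during a 1 h NADPH-driven reaction at 37C. Enzyme-substrate mix contained 0.4% bovine serum albumin and was preincubated with compound 10 min at room temperature.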

[9] = Primary qHTS for inhibitors of nuclear receptor binding SET domain protein 2 (NSD2) in an isogenic RCH-ACV NSD2 p.E1099K mutant (9B) (AID 1645876); note: nearly all actives have a fitted effect of over 70% in size; note: potency is the fitted concentration of half-maximal effect
[10] = target: Calcium and integrin-binding protein 1 (Homo sapiens) (UniProt Q99828); assay: Confirmatory qHTS for Identification of Calcium Integrin Binding Protein 1 (CIB1) Competitor (AID 1508617); note: nearly all actives have a fitted effect of over 65% in size
Method in brief: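 Confirmatory qHTS measures displacement of a FITC-alphaIIb peptide (100 nM) from CIB1-GST (1 uM) by fluorescence polarization. Calcium-containing HEPES buffer, pH 7.4; two 15 min room-temperature incubations.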

[11] = Primary qHTS for inhibitors of nuclear receptor binding SET domain protein 2 (NSD2) in an RCH-ACV wild type WT cells (2C) (AID 1645877); note: nearly all actives have a fitted effect of over 70% in size; note: potency is the fitted concentration of half-maximal effect
[12] = Counterscreen qHTS for small molecule stabilizers of the endoplasmic reticulum resident proteome: GLuc-NoTag assay (AID 1508627);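 note: SH-SY5Y cells given compound then 100 nM thapsigargin to empty ER calcium; series mostly up to about 76 µM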
Method in brief: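 SH-SY5Y cells stably expressing constitutively secreted GLuc without SERCaMP tag, exposed to compound for 19 hr, then to 100 nM thapsigargin for 4 hr at 37C. Medium luciferase was read by coelenterazine luminescence without lysis.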

[13] = Confirmatory qHTS for small molecule stabilizers of the endoplasmic reticulum resident proteome: Secreted ER Calcium Modulated Protein (SERCaMP) assay (AID 1508628);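 note: SH-SY5Y cells given compound 16 h then thapsigargin 100 nM for 4 h; series mostly up to about 76 µM; nearly all actives have a fitted effect of over 40% in size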
Method in brief: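 We seeded SH-SY5Y-GLuc-SERCaMP cells, added compounds (three concentrations in the primary run, eleven up to 76.6 uM in confirmation), incubated 16 h, depleted ER calcium with thapsigargin, and read luciferase 4 h later.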

[14] = Cell Viability qHTS for small molecule stabilizers of the endoplasmic reticulum resident proteome (AID 1508629); settings: cell viability counter-screen, 100 nM thapsigargin for final 4 h;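 note: human SH-SY5Y neuroblastoma cells carrying the GLuc-SERCaMP reporter; compound exposure about 46 h in total before the viability read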

CN(C)CCC[C@@]1(c2ccc(F)cc2)OCc2cc(C#N)ccc21
Potency [1]: inactive | outcome [2]: inactive | outcome [3]: inactive | Potency [4]: inactive | Potency [5]: inactive | Potency [6]: inactive | Potency [7]: 13.8 µM (active) and 12 µM (active) | Potency [8]: inactive | Potency [9]: inactive

CCC1NC(=O)c2cc(S(N)(=O)=O)c(Cl)cc2N1 (stereo not drawn)
Potency [1]: inactive | outcome [2]: inactive | outcome [3]: inactive | Potency [4]: inactive | Potency [5]: inactive | Potency [6]: inactive

COc1cc(O)c(C(=O)c2ccccc2)cc1S(=O)(=O)O
Potency [1]: inactive | outcome [2]: inactive | outcome [3]: inactive | Potency [4]: inactive | Potency [5]: inactive | Potency [6]: inactive | Potency [7]: inactive | Potency [8]: inactive

CC(=O)O[C@]1(C(C)=O)CC[C@H]2[C@@H]3C=C(Cl)C4=CC(=O)CC[C@]4(C)[C@H]3CC[C@@]21C
Potency [1]: inactive | outcome [2]: inactive | outcome [3]: inactive | Potency [4]: inactive | Potency [5]: inactive | Potency [6]: inactive | Potency [7]: inactive | Potency [8]: 8.71 µM (active)

CC[N+](C)(CC)CCOC(=O)C(O)(c1ccccc1)C1CCCCC1 (stereo not drawn)
Potency [1]: inactive | outcome [2]: inactive | outcome [3]: inactive | Potency [4]: inactive | Potency [5]: inactive | Potency [6]: inactive | Potency [7]: 0.776 µM (active) | Potency [8]: inactive | Potency [9]: inactive

Cc1cc(CC(=O)O)c(C)n1-c1ccc(Cl)cc1
Potency [1]: inactive | outcome [2]: inactive | outcome [3]: inactive | Potency [4]: inactive | Potency [5]: inactive | Potency [6]: inactive | Potency [7]: inactive

Cc1nc(-c2ccc(Cl)cc2)oc1COC(C)(C)C(=O)O
Potency [1]: inactive | outcome [2]: inactive | outcome [3]: inactive | Potency [4]: inactive | Potency [5]: inactive | Potency [6]: inactive | Potency [7]: inactive | Potency [8]: inactive

CN1CCc2cccc3c2[C@H]1Cc1ccc(O)c(O)c1-3
Potency [1]: inactive | outcome [2]: inactive | outcome [3]: inactive | Potency [10]: inactive | Potency [5]: inactive | Potency [8]: inactive | Potency [9]: 6.68 µM (active) | Potency [11]: 7.5 µM (active)

CCCCOC(=O)CC(CC(=O)OCCCC)(OC(C)=O)C(=O)OCCCC
Potency [1]: inactive | outcome [2]: inactive | outcome [3]: inactive | Potency [4]: inactive | Potency [5]: inactive | Potency [6]: inactive | Potency [7]: inactive | Potency [8]: 1.74 µM (active) | Potency [9]: inactive

COc1ccc(CN(CCN(C)C)c2ncccn2)cc1
Potency [1]: inactive | outcome [2]: inactive | outcome [3]: inactive | Potency [4]: inactive | Potency [5]: inactive | Potency [6]: inactive | Potency [7]: 0.49 µM (active) | Potency [8]: inactive | Potency [9]: inactive | Potency [11]: inactive

COc1cc(N)c(Cl)cc1C(=O)NC1CCN(Cc2ccccc2)CC1
Potency [1]: inactive | outcome [2]: inactive | outcome [3]: inactive | Potency [4]: inactive | Potency [5]: inactive | Potency [6]: inactive | Potency [7]: 0.0219 µM (active) | Potency [8]: inactive

CCOc1cc(OCC)c(C(=O)CCC(=O)O)cc1OCC
Potency [1]: inactive | outcome [2]: inactive | outcome [3]: inactive | Potency [4]: inactive | Potency [12]: inactive | Potency [13]: inactive | max response [14]: 24.8% | Potency [6]: inactive | Potency [7]: inactive | Potency [8]: inactive | Potency [9]: inactive | Potency [11]: inactive

CC(=C(CCOC(=O)C(C)C)SSC(CCOC(=O)C(C)C)=C(C)N(C=O)Cc1cnc(C)nc1N)N(C=O)Cc1cnc(C)nc1N
Potency [1]: inactive | outcome [2]: inactive | outcome [3]: inactive | Potency [4]: inactive | Potency [5]: inactive | Potency [6]: inactive | Potency [7]: inactive | Potency [8]: inactive

COc1ccc(S(=O)(=O)N2c3ccc(Cl)cc3[C@@](O)(c3ccccc3Cl)[C@H]2C(=O)N2CCC[C@@H]2C(N)=O)cc1OC
Potency [1]: inactive | outcome [2]: inactive | outcome [3]: inactive | Potency [4]: inactive | Potency [5]: inactive | Potency [6]: inactive | Potency [7]: inactive | Potency [8]: 15.5 µM (active)

Nc1ccc(S(=O)(=O)NCc2ccccc2)cc1
Potency [1]: inactive | outcome [2]: inactive | outcome [3]: inactive | Potency [4]: inactive | Potency [5]: inactive | Potency [6]: inactive | Potency [7]: inactive | Potency [8]: inactive | Potency [9]: inactive | Potency [11]: inactive

Clc1cccc(C(c2ccc3nc[nH]c3c2)n2ccnc2)c1 (stereo not drawn)
Potency [1]: inactive | outcome [2]: inactive | outcome [3]: inactive | Potency [4]: inactive | Potency [5]: inactive | Potency [6]: inactive | Potency [7]: 15.5 µM (active) | Potency [8]: 7.76 µM (active) | Potency [9]: inactive | Potency [11]: inactive

NCCNC(=O)c1ccc(Cl)cn1
Potency [1]: inactive | outcome [2]: inactive | outcome [3]: inactive | Potency [4]: inactive | Potency [5]: inactive | Potency [6]: inactive | Potency [7]: inactive | Potency [8]: inactive | Potency [9]: inactive | Potency [11]: inactive

OCc1ccccn1
Potency [1]: inactive | outcome [2]: inactive | outcome [3]: inactive | Potency [4]: inactive | Potency [5]: inactive | Potency [6]: inactive | Potency [7]: inactive | Potency [8]: inactive | Potency [9]: inactive | Potency [11]: inactive

CN1CCN(c2cc3c(cc2F)c(=O)c(C(=O)O)cn3-c2ccc(F)cc2)CC1
Potency [1]: inactive | outcome [2]: inactive | outcome [3]: inactive | Potency [4]: inactive | Potency [5]: inactive | Potency [6]: inactive | Potency [7]: inactive | Potency [8]: inactive | Potency [9]: 11.9 µM (active) | Potency [11]: 7.5 µM (active)

COc1ccc(/C=N/NC(=O)c2ccncc2)cc1OC
Potency [1]: inactive | outcome [2]: inactive | outcome [3]: inactive | Potency [4]: inactive | Potency [5]: inactive | Potency [6]: inactive | Potency [7]: 21.9 µM (active) | Potency [8]: 12.3 µM (active) | Potency [9]: inactive | Potency [11]: inactive

CCN(CC)CCNC(=O)COc1ccc(OC)cc1
Potency [1]: inactive | outcome [2]: inactive | outcome [3]: inactive | Potency [4]: inactive | Potency [5]: inactive | Potency [6]: inactive | Potency [7]: 13.8 µM (active) | Potency [8]: inactive | Potency [9]: inactive | Potency [11]: inactive

OCCOCCN1CCN(C2=Nc3ccccc3Sc3ccccc32)CC1
Potency [1]: inactive | outcome [2]: inactive | outcome [3]: inactive | Potency [4]: inactive | Potency [5]: inactive | Potency [6]: inactive | Potency [7]: inactive | Potency [8]: inactive | Potency [9]: inactive | Potency [11]: inactive

CCC(C(=O)OCCOCCN(CC)CC)c1ccccc1 (stereo not drawn)
Potency [1]: inactive | outcome [2]: inactive | outcome [3]: inactive | Potency [4]: inactive | Potency [5]: inactive | Potency [6]: inactive | Potency [7]: 11 µM (active) | Potency [8]: inactive | Potency [9]: inactive | Potency [11]: inactive
